Screening data deposited in PubChem BioAssay by several laboratories.
CHT allo act: allosterically activates the human high affinity choline transporter. CHT-expressing cells, membrane potential dye, choline EC20; stronger effect = higher value; LV-AA mutant CHT in HEK293 cells. Q9GZV3. actives 0.49% (n = 310,000). B-score at 10 µM. AID 488977;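 active = initial fluorescence not abnormally high and integrated response B-score, plate-corrected, over 3 SD above library mean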
Target sequence (Q9GZV3 whole entry, looked up): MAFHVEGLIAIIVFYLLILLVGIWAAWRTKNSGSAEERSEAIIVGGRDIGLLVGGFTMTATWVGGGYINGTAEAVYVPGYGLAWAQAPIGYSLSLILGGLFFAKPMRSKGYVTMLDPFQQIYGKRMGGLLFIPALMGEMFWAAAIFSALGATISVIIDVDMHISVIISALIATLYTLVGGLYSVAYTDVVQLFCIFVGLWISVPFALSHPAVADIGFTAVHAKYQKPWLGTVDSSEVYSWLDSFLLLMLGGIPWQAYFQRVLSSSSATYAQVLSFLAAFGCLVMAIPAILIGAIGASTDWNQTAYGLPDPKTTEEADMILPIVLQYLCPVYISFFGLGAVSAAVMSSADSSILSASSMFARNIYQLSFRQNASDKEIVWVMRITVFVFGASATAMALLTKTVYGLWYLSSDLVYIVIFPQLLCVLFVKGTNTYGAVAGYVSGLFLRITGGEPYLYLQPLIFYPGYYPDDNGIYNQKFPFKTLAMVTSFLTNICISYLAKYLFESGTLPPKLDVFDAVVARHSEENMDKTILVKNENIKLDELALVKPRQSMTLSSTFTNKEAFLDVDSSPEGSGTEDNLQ
TAG inh: triacylglycerol accumulation inhibition | inhibition, % at 12.5 µM | AID 651582 | actives 0.66% (n = 230,000) | H9c2 cells, Nile Red lipid (TAG) fluorescence; cells loaded with 200 µM oleic acid;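 active = pattern-corrected inhibition of lipid staining of at least 50% with the nuclear-stain viability signal not falling by more than 50%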;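 also: 0% = DMSO wells and 100% = triacsin C control wells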
Kir21 block: Kir2.1 (mouse) channel inhibition | P35561 | HEK293-Kir2.1, FluxOR thallium flux fluorescence; stronger effect = lower value | B-score at 10 µM | actives 0.85% (n = 310,000);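 active = fluorescence ratio B-score at or below minus 3 SD of library scores, with starting-brightness B-score within 2 SD, cut at about -4.2 in these data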;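 also: channel flux triggered by added potassium and thallium sulfate stimulus; B-score of peak minus minimum fluorescence over baseline after thallium stimulus; more negative B-score means stronger Kir2.1 block with less thallium influx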
CHT block: inhibitors of human choline transporter CHT | CHT-expressing cells, membrane potential dye, choline response; stronger effect = lower value | B-score at 10 µM | actives 0.86% (n = 310,000) | AID 488975;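 active = B-score over 3 SD under the library average, and starting fluorescence ratio not unusually high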;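 also: choline stimulus applied at its EC90 after an EC20 pre-addition; B-score computed on integrated fluorescence ratio after choline addition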
CHT act confirm: confirmation of human choline transporter (CHT) activators | shares compounds with CHT allo act | CHT-expressing cells, membrane potential dye fluorescence (FDSS); % of choline EC20–EC90 response window; HEK293 expressing CHT LV-AA mutant; choline added at its EC20 | activation, % at 10 µM | actives 91% (n = 2,500);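 active = primary screen active, with duplicate mean activation above negative control mean plus 3 SD, cut at about 11% in these data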
HEK293 MP dye: CHT activator counter-screen hit in parental HEK293 cells; membrane potential dye fluorescence (FDSS); measured after EC20 choline addition; shares compounds with CHT allo act; ratio readout change at 10 µM, hits read low; AID 623908; actives 62% (n = 2,500);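 active = duplicate-averaged ratio beyond 3 SD from buffer wells, up or down, though filed actives are nearly all decreases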
Active calls of the source: *; i = inactive; / = no result given; ! = not confirmed by another sample. The list is not random: actives were taken first. Their share in the collection is about 2%.

SMILES	CHT allo act	TAG inh	Kir21 block	CHT block	CHT act confirm	HEK293 MP dye
O=C(Nc1scc(-c2ccccc2)c1C(=O)O)c1ccco1	i	6.1	-0.76	i	/	/
CNC(=O)/C(C#N)=C/c1c(N2CCCCCC2)nc2ccccn2c1=O	6.44*	/	-0.7	i	-2.4	-36*
CN(C)c1ccc(/C=N/NC(=O)C(=O)/C=C2\NC3(CCCC3)Cc3ccccc32)cc1	6.68*	/	-0.56	i	-0.2	i
COc1ccc(-c2nc(CS(=O)CC(=O)NC(C)CCc3ccccc3)c(C)o2)cc1OC (configuration not stated)	i	/	0.18	i	/	/
N/C(=N\OC(=O)c1ccncc1)c1cccc([N+](=O)[O-])c1	7.26*	/	1.13	i	37.3*	-45.5*
O=C(COc1coc(CN2CCN(Cc3ccccc3)CC2)cc1=O)Nc1ccccc1	i	-19.9	-0.24	i	/	/
CCC(C)Sc1ccc([C@@H]2[C@H]3C(=O)N(C)C(=O)[C@H]3[C@]3(C(=O)OC)CCCN23)cc1 (some centres not stated)	/	5.6	/	/	/	/
CN(C(=O)COC(=O)COc1ccc(Cl)cc1Cl)c1c(N)n(Cc2ccccc2)c(=O)[nH]c1=O	i	8.7	0.06	i	/	/
O=C1c2cccc3cccc(c23)C(=O)N1CCN1CCN(CC(O)COc2ccccc2)CC1 (configuration not stated)	i	/	-0.11	i	-1.1	i
CCCC(=O)NC1=C(Cl)C(=O)c2ccccc2C1=O	/	26.8	/	/	/	/
Cc1nc(N2CCCCC2)sc1C(=O)c1ccc(Cl)c([N+](=O)[O-])c1	i	/	1.52	i	/	/
O=C(CSS(=O)(=O)O)N1CCN(C(=O)c2ccoc2)CC1	i	/	1.49	i	/	/
COc1ccc(Nc2nccc3c2ncn3C)cc1	i	1.8	0.74	i	60.8*	-56.5*
COc1ccc(-c2nnc(SC(C)C(=O)NCc3ccc4c(c3)OCO4)n2Cc2ccco2)cc1 (configuration not stated)	16.2*	/	0.04	i	61.7*	i
Cn1c(=O)c2c(SCCN3CCOCC3)nc(C3CCCC3)nc2n(C)c1=O	7.41*	7.8	0.25	i	42.1*	-30.3*
Cc1ccc(C(CC(=O)N2CCCC2)c2ccccc2)c(O)c1C (configuration not stated)	i	-34.2	0.62	i	/	/
COc1ccccc1CNC(=O)CC(C)C	i	-7.1	-0.08	i	/	/
COCCN(C(=S)Nc1ccc(OC)cc1)C(C)c1cccs1 (configuration not stated)	8.13*	/	0.09	i	5.8	i
CCCC(c1nnnn1Cc1ccco1)N1CCN(c2cc(Cl)ccc2C)CC1 (configuration not stated)	6.66*	3.0	/	i	34.6*	i
CCOc1ccc(C(=O)Nc2cc(C)on2)cc1OCC	i	9.8	-0.48	i	46.4*	-34.5*
Cn1cnc([N+](=O)[O-])c1NC(C)(C)C	i	/	0.15	i	/	/
Cc1ccc(CNc2ncc(-c3ccc4c(c3)OCO4)n2C)cc1	6.59*	/	-10*	i	24.6*	-31*
CC(=NNC(=S)N1CCCC1)c1ccccn1	/	22.6	/	/	/	/
CCc1ccc(-c2csc3[n+]2CCN3C(C)=O)cc1	i	/	0.33	i	41.2*	i
CCN(CC)CCCNc1cc(C)nc2cc(-c3cccs3)nn12	9.09*	13.8	1.58	i	62.0*	-84.2*
SMILES	CHT allo act	TAG inh	Kir21 block	CHT block	CHT act confirm	HEK293 MP dye
CCc1ccc(-n2cc(-c3ccc(F)cc3)[n+]3c2SCCC3)cc1	13.8*	-19.5	-1.14	i	81.8*	i
COc1ccc(S(=O)(=O)N2CCOCC2)cc1NC(=O)CN1C(=O)NC2(CCCC2)C1=O	/	1.1	/	/	/	/
CC1CCN(CCCNc2cc(NCCO)c([N+](=O)[O-])c3nonc23)CC1	i	/	0.02	i	31.4*	-62*
COc1ccc(OC)c(C(=O)COC(=O)C(CCSC)NC(=O)COc2ccccc2)c1 (configuration not stated)	i	-4.4	0.19	i	26.2*	i
CCCOc1cccc(NC(=O)c2c(-c3ccccc3)noc2C)c1	i	5.6	-1.39	i	/	/
CN(C)S(=O)(=O)c1cccc(NC(=O)CCCc2nc3ccccc3c(=O)[nH]2)c1	i	7.7	1.81	i	/	/
Cc1cccc(C(=O)OCC(=O)NCc2cccs2)c1	i	-7.7	-0.65	i	/	/
Nc1nc(NCC2CCCO2)nc(Nc2ccccc2)c1[N+](=O)[O-] (configuration not stated)	i	/	-0.08	i	/	/
Cc1ccc(C(=O)c2cc([N+](=O)[O-])ccc2N2CCN(C)CC2)cc1	12.3*	29.1	-0.41	i	38.1*	i
COc1ccc(Nc2ccc3c(c2)=NC2(CCCCC2)[N+]=3[O-])cc1	7.19*	47.6	0.87	i	50.8*	-73.3*
c1cc(CCCc2ccncc2)ccn1	/	5.4	/	/	/	/
CC[n+]1c(C)n(-c2ccccc2)c2ccc(C(=O)OC)cc21	7.54*	-12.1	-0.22	i	32.1*	-29*
CC1CCC(C(C)C)C(OC(=O)C[n+]2cc(-c3ccc(Cl)cc3)n3c2CCCCC3)C1 (configuration not stated)	13.4*	22.7	-8.58*	i	64.4*	i
N#Cc1nc(COc2ccc(F)cc2)oc1N1CCN(Cc2ccccc2)CC1	7.74*	-68.3	0.24	i	31.4*	i
CC(=O)c1cccc(Nc2nc(=O)c3cccnc3s2)c1	6.96*	/	-1.03	i	48.4*	-43.8*
CC(C)CN1CCN(Cc2cc(F)ccc2-n2cccn2)CC1CCO (configuration not stated)	i	-22.0	0.05	i	9.4	i
COCc1ccc([C@@H]2C[C@H]3CN(Cc4cccc(Cl)c4)C(=O)[C@]34CCCN24)o1	i	-23.3	-0.41	i	/	/
NC1C2CN(c3nc4c(cc3F)c(=O)c(C(=O)O)cn4-c3ccc(F)cc3F)CC12 (configuration not stated)	7.92*	/	-0.67	i	60.0*	-66.6*
Cc1cc(C)n2[nH]c(=O)c(N=Nc3cccc(C(F)(F)F)c3)c2n1	7.21*	-5.4	0.59	i	36.7*	-73.6*
C[C@H](O)[C@@H]1C(=O)N2CCc3ccc(-c4ccccc4)cc3[C@@H]2C[C@@H]1N(C)C(=O)c1ccco1	/	19.5	/	/	/	/
CN(C)CCCn1c(NCc2ccc3c(c2)OCO3)nc2ccccc21	i	/	-0.09	i	35.0*	-49.9*
CC(C)C(=O)N1CCC2(CC1)Oc1ccc(Cl)cc1C(=O)C21CC(c2ccccc2)=NO1 (configuration not stated)	i	7.0	0.48	i	5.8	i
C#CCOCCOCCOCCNc1nc(N2CCN(C(=O)CCCCCCCCCCNC(=O)[C@H](CCCCN)n3cc(C)nn3)CC2)nc(N2CCN(C(=O)CCCCCCCCCCNC(=O)[C@@H]([C@H](C)O)n3cc(C)nn3)CC2)n1	i	-10.5	/	i	1.6	-39.9*
Cc1ccc(-c2nnc(SCC(=O)Nc3ccccc3N3CCOCC3)o2)cc1	/	-1.6	0.16	/	/	/
